From PubChem
S2 tox: viability counter-screen for ATXN expression inhibitors; S2 cells (HEK-293 line with an ATXN2-luciferase reporter) viability, CellTiter-Fluor protease fluorescence, 24 h; Potency, µM (top dose mostly 56.7 µM), actives largely listed as cytotoxic; 400,000 tested, 0.49% active; AID 651635; note: nearly all actives have a fitted effect of over 40% in size
HepG2 viability: counter-screen for TGF-b inhibitors: cytotoxicity in HepG2 cells; HepG2 CAGA-GFP viability, ATP luminescence, 18 h; Potency, µM (series often up to 46.1 µM), most hits filed as cytotoxic; 410,000 tested, 0.76% active
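CellTiter-Glo luminescence gave cytotoxicity after 18 hours at 37 degrees C. The cells were HepG2 CAGA-GFP in 1% FBS DMEM, stimulated with 500 pg/mL TGF-beta after compound addition. %Activity was normalised to no-cell wells (complete cell-killing) and DMSO (no toxicity), and curves were fitted and classified.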
TDP1 cell CPT: growth inhibition of DT40 Tdp1-/-;hTDP1 cells with camptothecin (screen for TDP1 inhibitors); chicken DT40 Tdp1-/-;hTDP1 cells + 20 nM CPT, ATP luminescence, 48 h; Potency, µM (top dose mostly 46.2 µM), usual class: inhibitors; 420,000 tested, 12% active; AID 686979; note: nearly all actives have a fitted effect of over 55% in size
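Cell growth measured by CellTiter-Glo luminescence after a minimum 48 h, 37 C compound exposure with 20 nM CPT in Tdp1-knockout DT40 cells stably expressing hTDP1, seeded 400/well; qHTS titration format.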
ATXN2 expr inh: reduces ATXN2 reporter expression in HEK-293 cells; Potency, µM (titrated, usually from 57 µM), actives largely listed as inhibitors; AID 1745845; HEK-293 ATXN2-luciferase reporter, luminescence, 24 h; 360,000 tested, 0.72% active; note: nearly all actives have a fitted effect of over 55% in size
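qHTS (up to 57 uM final) was run with 24 h compound exposure of reporter cells at 37 °C. Each well was multiplexed: SteadyGlo luminescence measured ATXN2-luciferase expression after a fluorogenic Gly-Phe-AFC viability readout (25 uM final).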
TGFb SMAD3 inh: blocks TGF-b signaling. HepG2 CAGA-GFP TGF-b/SMAD3 reporter, GFP fluorescence, 18 h; TGF-beta stimulated, 500 pg/mL final. Potency, µM (highest dose often 46.1 µM), most hits filed as inhibitors. 410,000 tested, 1.2% active. AID 588855; note: nearly all actives have a fitted effect of over 65% in size
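First, reporter cells (HEPG2 CAGA-GFP) rested 2 h at 37 degrees C. Next, compounds were pinned in and TGF-beta added to 500 pg/mL final. After 18 h, GFP was imaged per cell and summed per well.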
DT40 TDP1 no CPT: qHTS for Inhibitors of human tyrosyl-DNA phosphodiesterase 1 (TDP1): qHTS in cells in absence of CPT; DT40 Tdp1-/- hTDP1 cells, no CPT, ATP luminescence, 48 h; Potency, µM (top dose mostly 46.2 µM), actives largely listed as inhibitors; 420,000 tested, 15% active; note: nearly all actives have a fitted effect of over 55% in size
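Camptothecin absent (DMSO only). Human TDP1-complemented DT40 knockout cells, 400 cells/well, 37 °C for minimum 48 hr; ATP measured via CellTiter-Glo, 30 min dark incubation, luminescence.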
Large screens that a line does not name were inactive. An excerpt weighted towards active compounds, which were near 17% of everything screened. Calls come from the whole dose curve; as a rule, active = well fitted curve in the direction sought with a large enough effect; inconclusive = small, poorly fitted or top-dose-only effect, or another doubt; inactive = no such curve, though single readings can be large; an effect the other way counts as inactive or inconclusive.

COCCNC(=O)CSc1nnc(-c2ccc(OC)c(OC)c2)c(-c2ccc(OC)c(OC)c2)n1	TDP1 cell CPT inconclusive, DT40 TDP1 no CPT inconclusive (no result: S2 tox, ATXN2 expr inh)
CCN=C1S/C(=C\c2cn(CC)c3ccccc23)C(=O)N1CC	S2 tox inconclusive, TDP1 cell CPT 23.1µM, TGFb SMAD3 inh inconclusive, DT40 TDP1 no CPT 10.3µM
CC(C)CC(COCc1ccc(Cl)cc1)N1CCN(C(=O)c2cccc(C(F)(F)F)c2)CCC1=O (centres undefined)	S2 tox inconclusive, TDP1 cell CPT 16.4µM, TGFb SMAD3 inh inconclusive, DT40 TDP1 no CPT 20.6µM
CC1(C)OC(=O)C=C(CC2NS(=O)(=O)OC3CCCCC23)O1 (centres undefined)	none
CCC1CN(Cc2ccc(COC)o2)Cc2cc(OC)ccc2O1 (centres undefined)	none (no result: HepG2 viability, ATXN2 expr inh, TGFb SMAD3 inh)
CCN(CC)C(=O)c1[nH]cnc1C(=O)Nc1ccccc1F	S2 tox inconclusive
O=C(Nc1ccc2c(c1)OCO2)c1cc(-c2ccncc2)nc2ccccc12	TDP1 cell CPT inconclusive, TGFb SMAD3 inh inconclusive, DT40 TDP1 no CPT 15µM
Nc1ncnc2c1ncn2[C@H]1C[C@H](O)[C@@H](CO)O1	TDP1 cell CPT 6.5µM, DT40 TDP1 no CPT inconclusive
Cc1ccc(S(=O)(=O)N2CCC(CN3C(=O)c4cccc5cccc(c45)C3=O)CC2)cc1	TDP1 cell CPT inconclusive, DT40 TDP1 no CPT inconclusive
CC(NC(=S)NC1CCCCC1)c1ccc(C(C)(C)C)cc1 (centres undefined)	TDP1 cell CPT 9.2µM, ATXN2 expr inh inconclusive, TGFb SMAD3 inh inconclusive, DT40 TDP1 no CPT inconclusive
